Assay in all cases: glycan array binding signal (z-score within array); higher = stronger binding
Common to all, as to conditions: glycan notation: IUPAC condensed, linker removed

One test addresses Fuc(a1-2)Gal(b1-4)Glc6S. The procedure, abridged:
(§1)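 From the Consortium for Functional Glycomics database, 3228 arrays were curated, keeping only those whose protein sequence was available. Binding is given as a within-array Z-score averaged across arrays sharing a protein sequence and across linkers. Negative Z-scores can be read as non-binding.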

The target in test [1] is Fuc(a1-2)[GalNAc(a1-3)]Gal(b1-4)Glc. The procedure, abridged: as §1
Test [2] addresses Gal(b1-3)Gal(b1-4)GlcNAc(b1-2)Man(a1-3)[Gal(b1-3)Gal(b1-4)GlcNAc(b1-2)Man(a1-6)]Man(b1-4)GlcNAc(b1-4)GlcNAc. In outline: as §1
Test [3] deals with Gal(b1-3)GlcNAc(b1-2)Man(a1-3)[Gal(b1-3)GlcNAc(b1-2)Man(a1-6)]Man(b1-4)GlcNAc(b1-4)GlcNAc. The procedure, abridged:
as §1

For test [4], the target named is Gal(b1-3)[Fuc(a1-4)]GlcNAc. In outline:
as §1

The target of a further test is Gal(b1-4)GlcNAc. In outline: as §1
The target of test [5] is Gal(b1-4)GlcNAc(b1-3)Gal(b1-3)GlcNAc. In outline: as §1
Another test has as its target Gal3S(b1-3)GlcNAc. The procedure, abridged:
as §1

For the next test, the target named is Gal3S4S(b1-4)GlcNAc. The procedure, abridged: as §1
The next test deals with GalNAc(a1-3)Gal. In outline:
as §1

A further test has as its target GalNAc(a1-3)GalNAc. In outline:
as §1

Test [6] concerns the target GalNAc(b1-3)Gal(a1-4)Gal(b1-4)GlcNAc. The procedure, abridged:
as §1

For test [7], the target named is GlcNAc(a1-4)Gal(b1-4)GlcNAc(b1-3)Gal(b1-4)[Fuc(a1-3)]GlcNAc(b1-3)Gal(b1-4)[Fuc(a1-3)]GlcNAc. In outline: as §1
Test [8] deals with GlcNAc(b1-4)GlcNAc(b1-4)GlcNAc(b1-4)GlcNAc(b1-4)GlcNAc. The procedure, abridged:
as §1

Test [9] addresses GlcNAc(b1-4)GlcNAc(b1-4)GlcNAc(b1-4)GlcNAc(b1-4)GlcNAc(b1-4)GlcNAc. The procedure, abridged: as §1
Test [10] has as its target GlcNAc6S(b1-3)Gal(b1-4)GlcNAc. In outline: as §1
For test [11], the target named is Kdn(a2-3)Gal(b1-4)[Fuc(a1-3)]GlcNAc. The procedure, abridged:
as §1

Test [12] has as its target Man(a1-2)Man(a1-2)Man(a1-6)[Man(a1-3)]Man. The procedure, abridged:
as §1

The target of test [13] is Man(a1-2)Man(a1-3)[Man(a1-2)Man(a1-6)]Man(a1-6)[Man(a1-2)Man(a1-2)Man(a1-3)]Man. The procedure, abridged: as §1
The target in test [14] is Man(a1-2)Man(a1-3)[Man(a1-2)Man(a1-6)]Man(a1-6)[Man(a1-3)[Man(a1-6)]Man(a1-6)]Man(b1-4)GlcNAc(b1-4)GlcNAc. The procedure, abridged: as §1
For test [15], the target named is Man(a1-2)Man(a1-3)[Man(a1-6)]Man(a1-6)[Man(a1-2)Man(a1-3)]Man(b1-4)GlcNAc(b1-4)GlcNAc. The procedure, abridged:
as §1

In test [16] the target is Man(a1-2)Man(a1-6)[Man(a1-3)]Man(a1-6)[Man(a1-2)Man(a1-2)Man(a1-3)]Man(b1-4)GlcNAc(b1-4)GlcNAc. The procedure, abridged:
as §1

The next test has as its target Man(a1-3)[Man(a1-6)]Man. The procedure, abridged: as §1
Test [17] deals with Man(a1-3)[Man(a1-6)]Man(a1-6)[Man(a1-2)Man(a1-3)]Man(b1-4)GlcNAc(b1-4)GlcNAc. The procedure, abridged:
as §1

Test [18] addresses Man(a1-3)[Man(a1-6)]Man(a1-6)[Man(a1-3)]Man(b1-4)GlcNAc(b1-4)GlcNAc. In outline: as §1
Test [19] deals with Man(a1-3)[Man(a1-6)]Man(b1-4)GlcNAc(b1-4)GlcNAc. The procedure, abridged: as §1
Test [20] deals with Neu5Ac(a2-3)Gal(b1-4)GlcNAc6S. In outline:
as §1

Test [21] concerns the target Neu5Ac(a2-3)Gal(b1-4)[Fuc(a1-3)]GlcNAc. The procedure, abridged: as §1
In test [22] the target is Neu5Ac(a2-6)Gal(b1-4)GlcNAc. In outline:
as §1

For test [23], the target named is Neu5Ac(a2-6)Gal(b1-4)GlcNAc(b1-2)Man(a1-3)Man(b1-4)GlcNAc(b1-4)GlcNAc. In outline:
as §1

Test [24] concerns the target Neu5Ac(a2-6)Gal(b1-4)GlcNAc(b1-3)Gal(b1-4)GlcNAc. The procedure, abridged: as §1
Test [25] deals with Neu5Ac(a2-3)Gal(b1-4)GlcNAc(b1-3)Gal(b1-4)GlcNAc(b1-3)Gal(b1-4)GlcNAc. The procedure, abridged:
as §1

Test [26] concerns the target Neu5Ac(a2-3)Gal6S(b1-4)GlcNAc. In outline:
as §1

The target in test [27] is Neu5Ac(a2-6)Gal(b1-3)GlcNAc(b1-3)[Gal(b1-4)GlcNAc(b1-6)]Gal(b1-4)Glc. The procedure, abridged: as §1

The entries come from a sample that favours the strongest signals as a whole.

B1: MVL (Microcystis viridis), Q9RHG4 (protein)
chain: MASYKVNIPAGPLWSNAEAQQVGPKIAAAHQGNFTGQWTTVVESAMSVVEVELQVENTGIHEFKTDVLAGPLWSNDEAQKLGPQIAASYGAEFTGQWRTIVEGVMSVIQIKYTF
Regarding B1, the “glycan array binding signal (z-score)” value is -0.234 in the test with Fuc(a1-2)Gal(b1-4)Glc6S; -0.201 in [1]; 1.85 in test [2]; 1.51 in test [3]; -0.232 in test [4]; -0.227 in the test with Gal(b1-4)GlcNAc. In addition, the “glycan array binding signal (z-score)” value was -0.23 in [5]; -0.239 in the test with Gal3S(b1-3)GlcNAc; -0.243 in the test with Gal3S4S(b1-4)GlcNAc; -0.231 with GalNAc(a1-3)Gal; -0.243 in the test with GalNAc(a1-3)GalNAc; -0.243 in [6]. In addition, the “glycan array binding signal (z-score)” value is 0.006 in [7]; 0.051 in [8]; -0.006 in test [9]; -0.119 in test [10]; -0.121 in test [11]; -0.183 in test [12]. Also, the “glycan array binding signal (z-score)” value was 7.38 in test [13]; 5.26 in [14]; 2.01 in test [15]; 6.83 in test [16]; -0.232 in the test with Man(a1-3)[Man(a1-6)]Man; 2.68 in test [17]. Also, the “glycan array binding signal (z-score)” value is 2.72 in [18]; 1.59 in test [19]; -0.238 in test [20]; -0.23 in test [21]; -0.241 in test [22]; 0.179 in [23]. The “glycan array binding signal (z-score)” value in test [24] is -0.236.

B2: Gal 4 (Canis lupus) (protein)
chain: MAYVPAPGYQPTYNPTLPYNKPIPGGLSVGMSVYIQGITSEHMRRFCVNFVAGAHPGSDIAFHFNPRFDGWDKVVFNSHLGGKWGSEEKKRSMPFRKGTHFELVFMVLAEHYKVVVNGNPFYEFGHRLPLQLVTHLQVEGDVELQSINFIGGTQPLGQGPGHTQQQPSSLPTMEGPPVFNPPVPFRKRLQGGLTVRRTVIIKGFVPFTSKSFVINFMVESSGDLALHINPRLTEGLVVRNSCLNGSWGSEDRKLSYNPFIPGQFFDLSIRCGMDRFKVYANGQHLFDFSHRLLALQNVDMLEINGDVTLSYIQV
Consider B2, for which the “glycan array binding signal (z-score)” value is -0.153 in test [25]; -0.16 in [26]; -0.151 in [27]; -0.151 in [23]; -0.151 in test [24].

The record behind these values is the supplement of paper PMC8728848.
